Screening data from PubChem BioAssay.
Shown are actives, neighbours in structure and some others; about 9.5% of the full set was active somewhere.
Pf growth 96h: inhibits malaria parasite growth, 96 h; 6.9% of 320,000 active; AID 504834; Potency, µM (series often up to 28.7 µM), without a hit: at the highest dose activity change, negative = inhibition, actives largely listed as inhibitors; P. falciparum luciferase reporter growth, 96 h; active = well fitted inhibition curve with a large enough effect; inconclusive = small, poorly fitted or top-dose-only effect, or another doubt; inactive = no such curve, though single readings can be large or run the other way; note: % is set by controls: 0 for no effect and ±100 for the full control effect
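Two parasite generations (96 h, 37 C, 5% CO2) of compound exposure in infected erythrocytes (0.05% parasitemia, 2% hematocrit). Luciferase-reporter P. falciparum; decreased luminescence indicates inhibited growth, aimed at apicoplast-acting delayed death.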
RE007 growth inh: less growth of the S. pombe RE007 Vpr strain. 0.21% of 360,000 active. AID 651644. Potency, µM (series often up to 92.2 µM), for the others: at the highest dose activity change, negative = less growth, hits mostly inhibitors. S. pombe RE007 Vpr strain, BacTiter-Glo ATP luminescence, 24 h; active = well fitted falling curve with a large enough effect; inconclusive = small, poorly fitted or top-dose-only effect; inactive = no such curve, though single readings can be large or run the other way; note: % is set by controls: 0 for no effect and ±100 for the full control effect; nearly all actives have a fitted effect of over 50% in size
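Fission yeast RE007 carrying one integrated HIV-1 vpr copy, seeded at OD 0.01 in PMG+AL medium with 23 nL pinned compound. Grown 24 h at 30 degrees; viability read by BacTiter-Glo luminescence after 5 min.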
SARS PLpro yeast: blocks SARS-CoV papain-like protease in a yeast assay. S. cerevisiae expressing SARS-CoV PLpro, growth rescue. AID 485353. Potency, µM (highest dose often 32.9 µM), for the others: at the top dose activity, positive = growth rescue, most hits filed as activators. 0.19% of 330,000 active; note: 0% is about no effect; nearly all actives have a fitted effect of over 55% in size
NS1 function inh: blocks influenza NS1 protein function | Potency, µM (titrated, usually from 46.1 µM), for inactives: at the highest dose activity, positive = more growth | 0.4% of 270,000 active | AID 2326; note: actives are rising curves; nearly all actives have a fitted effect of over 50% in size
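Read-out: OD600 growth recovery of NS1-expressing budding yeast. Cells grown overnight at 30C in -URA glucose medium, washed, resuspended and diluted 1:100 in 2% galactose assay medium, pH 6.0. Same strain lacking NS1 served as positive control.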
Pf growth 48h: inhibits P. falciparum growth in the first generation, 48 h | P. falciparum luciferase growth in erythrocytes, 48 h | Potency, µM (titrated, usually from 28.7 µM), without a hit: top-dose activity change, negative = inhibition, most hits filed as inhibitors | 5.9% of 310,000 active | AID 504832; active = well fitted inhibition curve with a large enough effect; inconclusive = small, poorly fitted or top-dose-only effect, or another doubt; inactive = no such curve, though single readings can be large or run the other way; note: % is set by controls: 0 for no effect and ±100 for the full control effect
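Read-out is firefly luciferase luminescence from an integrated reporter in P. falciparum, so falling signal marks reduced parasite growth. Infected erythrocytes were at 2% hematocrit and 0.1% parasitemia (final) in Albumax-supplemented RPMI 1640.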
* hit, by the source's call; u = inconclusive; x = not tested or not shown; [ ] = dose if it differs, or a comment. Unless noted, calls come from the whole dose curve. Potency is the fitted concentration of half-maximal effect.

SMILES	Pf growth 96h	RE007 growth inh	SARS PLpro yeast	NS1 function inh	Pf growth 48h
CCC(=O)NC(Nc1sc2c(c1C(=O)OC)CCCC2)(C(F)(F)F)C(F)(F)F	-2%	0%	1%	15%	3%
Clc1cccc(Cl)c1NC1=NCCN1	12µM*	x	9%	1%	-14%
COc1ccc(NC(=O)N(C)C[C@H]2OCc3cn(nn3)CCCC(=O)N([C@@H](C)CO)C[C@@H]2C)cc1	x	3%	x	x	x
CCOC(=O)C1=NN(C(=O)c2ccccc2)C(O)(c2ccc(C)cc2)C1 (stereo unspecified)	-1%	3%	-19%	19%	5%
CNc1cc(C(F)(F)F)nc(-c2ccccn2)n1	u	24%	3%	-7%	u
Cc1nc2ccc(NC(=O)c3cc(Cl)ccn3)cc2s1	179%	-16%	2%	1%	50%
CNCCOc1ccccc1OC(C)C	10µM*	-5%	0%	9%	-4%
O=C(c1ccccc1)N1N=C(c2ccccc2)CC1c1ccccc1 (stereo unspecified)	2.3µM*	-2%	-1%	-1%	x
COc1ccc(CCC(=O)NNC(=O)c2ccc(OC)cc2)cc1	36%	-21%	2%	-7%	19%
CCn1c(SCC(N)=O)nnc1C(C)C	8.3µM*	47%	1%	x	13%
CCOC(=O)c1cc(-c2ccccc2)sc1NC(=O)CC(C)C	7.4µM*	-2%	-27%	1%	u
COc1cccc(CN2CC(C(=O)NC3CCCCCC3)CCC2=O)c1 (stereo unspecified)	u	7%	-1%	-6%	-13%
CCN(CC)CCCC(C)Nc1cc(/C=C/c2ccccc2Cl)nc2cc(Cl)ccc12 (stereo unspecified)	0.6µM*	x	x	x	0.48µM*
O=C(O)/C(Cc1ccc([N+](=O)[O-])cc1)=N/O	x	x	x	-1%	x
NCCCC[C@@H](C(=O)NCCCCCCCCCCC(=O)N1CCNCC1)n1cc(CCO)nn1	u	-2%	0%	x	u
COc1cc(Cl)cc(/C=C/c2ccc3ccccc3n2)c1OC(C)=O	u	2%	6%	-3%	15%
CCN(C(=O)CSc1ncccn1)c1cccc2ccccc12	x	6%	1%	x	x
OCCC1CN(Cc2cc3c(cc2Cl)OCO3)CCN1Cc1ccccc1 (stereo unspecified)	10µM*	1%	0%	4%	u
CC1CN(S(=O)(=O)c2cc(C(=O)NCc3ccncc3)ccc2Cl)CC(C)O1 (stereo unspecified)	u	2%	-4%	x	u
COc1ccccc1-c1cn[nH]c1-c1ccc(OCc2ccc(F)cc2)cc1O	10µM*	6%	-18%	9%	13µM*
CN1CCN(S(=O)(=O)c2ccc(NC(=O)COc3ccccc3)cc2)CC1	u	-6%	2%	x	u
COc1ccc(Cc2nnc(SCc3c(C)noc3C)n2C2CCCCC2)cc1OC	u	1%	6%	-3%	9.3µM*
CCN(C(=O)Cc1c(C(=O)O)n(CC)c2ccccc12)c1cccc(C(F)(F)F)c1	5%	4%	-1%	0%	34%
CCN(CC)CCCNC(=O)C1c2ccccc2C(=O)N(CCOC)C1c1ccc(F)cc1 (stereo unspecified)	13µM*	-17%	0%	x	1%
CC[C@@H]1[C@H]2CCCC(=O)N3CC[C@@H](C[C@@H]1OC(=O)Nc1ccccc1)[C@@H]23	2.3µM*	-14%	-3%	-1%	u
SMILES	Pf growth 96h	RE007 growth inh	SARS PLpro yeast	NS1 function inh	Pf growth 48h
COc1ccccc1CNC(=O)c1cc(-c2cccnc2)nc2ccccc12	-10%	22%	-4%	x	10µM*
Cc1c(C(=O)NC2CCN(Cc3ccccc3)C2)oc2c(Cl)cccc12 (stereo unspecified)	-2%	-9%	4%	29%	6%
Cc1cccn2c(=O)c3cc(C(=O)NC4CCCC4)c(=N)n(Cc4ccc(F)cc4)c3nc12	u	-6%	15%	-4%	u
CCOC(=O)N1CCC(NC(=O)CSc2cc(=O)n(C)c3ccccc23)CC1	13µM*	15%	4%	-6%	-6%
O=C(NC1CCCCC1)c1c(O)nc2sccn2c1=O	10µM*	-28%	-21%	x	10µM*
CCOC(=O)c1c(S(=O)(=O)Nc2ccc(C)c(F)c2)c(C)n(C)c1C	9.3µM*	-3%	-2%	4%	12%
CN(Cc1ccccc1)C(=O)c1csc([C@H]2C[C@H](O)[C@@H](CO)O2)n1	x	-4%[18.4 µM]	x	x	x
O=C(Nc1ccccn1)c1cccc(S(=O)(=O)N2CCCC2)c1	6%	17%	3%	1%	15%
